Sa growth 42C – blocks Staphylococcus aureus growth; 170,000 compounds, 0.53% hits; S. aureus RN4220 growth, OD600, 20 h, 42 °C; hits give low values; relative growth, % (test concentration not listed);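 active = relative growth at most 50% at the other temperature and 20+ points below 30 °C, or under 10% at both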
S aureus helic – blocks Staphylococcus aureus DNA helicase; purified S. aureus helicase, fluorescence unwinding assay; inhibition, % (test concentration not listed); 120,000 compounds, 0.05% hits; in the data active = inhibition above about 25%, passing the limit was not always enough;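 note: 0% = mean of negative control wells and 100% = mean of positive control wells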
The depositor's hits bear a star. Many of the other results were omitted from the sample, so hits are more common in it than they were.

Cc1sc2nc[nH]c(=O)c2c1-c1ccccc1 was read as S aureus helic -4.0.
`CN1/C(=C\C(=O)CSCCO)C(C)(C)c2ccccc21` gave Sa growth 42C -0.5* and S aureus helic inactive.
Cc1ccnc(S/C=C/C(=O)c2ccc(I)cc2)n1 was read as Sa growth 42C 99.7 and S aureus helic 4.0.
CC(C)(C)c1cc(C(=O)OCCN2CCCCC2)cc(C(C)(C)C)c1 was read as Sa growth 42C 21.9* and S aureus helic -4.0.
Screening Cc1ccc(-c2cc(C(=O)Oc3ccc(C#N)cc3)no2)cc1C returned Sa growth 42C 99.3.
COc1ccc(N2C(=O)/C(=C\C=C\c3ccccc3)SC2=S)cc1 was read as Sa growth 42C 107.3 and S aureus helic 3.0.
Screening CCC(NC(=O)Nc1cc(C)ccc1OC)c1ccccc1 (stereo unspecified) returned Sa growth 42C 104.5 and S aureus helic 12.0.
O=C1CSC2(CCCCC2)N1c1ccc(Cl)cc1 was read as Sa growth 42C 95.0 and S aureus helic 10.0.
O=C(Nc1cc(Cl)cc(Cl)c1)C1CC1 was read as Sa growth 42C 78.8.
`CC(Nc1nc(C(C)(C)C)cs1)=C(C#N)C#N` gave Sa growth 42C 4.2* and S aureus helic 7.0.
For Cc1oc2nc[nH]c(=O)c2c1C(=O)NCCC(c1ccccc1)c1ccccc1 the results were Sa growth 42C 92.2 and S aureus helic -6.0.
`C/C(=N\NC(N)N)C1CCCCCCCCCCC1` gave Sa growth 42C -0.4* and S aureus helic 0.0.
Screening O=S(=O)(c1ccccc1)c1nc(-c2cccs2)oc1SCc1ccccc1F returned Sa growth 42C 93.7.
`COc1ccc(Cc2nn3c(Cn4cnc5ccccc54)nnc3s2)cc1` gave Sa growth 42C 85.0 and S aureus helic -6.0.
Cc1nn(-c2ccccc2)c2[nH]cc(C(=O)Nc3ccccc3)c(=O)c12 was read as Sa growth 42C 8.8* and S aureus helic 5.0.
Cc1ccc(Cc2c(C)nc3c(-c4ccccc4)c(C)[nH]n3c2=O)cc1 was read as Sa growth 42C 108.2.
Screening CC(NC(=O)Nc1cccc(C(F)(F)F)c1)c1nc2ccccc2[nH]1 (stereo unspecified) returned Sa growth 42C 0.5* and S aureus helic -6.0.
O=C(C=C1SCCS1)c1cccs1 was read as Sa growth 42C 99.4.
For Cc1cc(Br)ccc1OCCCN1C(=O)CCN1c1ccccc1 the results were Sa growth 42C 63.3 and S aureus helic -4.0.
CCc1cc(-c2[nH]ncc2-c2ccc(Br)cc2)c(O)cc1O was read as S aureus helic -17.0.
Screening CCC(C)NC(=O)C1(O)c2ccccc2NC(=O)N1c1ccccc1 (stereo unspecified) returned Sa growth 42C 85.1 and S aureus helic 10.0.
For Cc1cccc(OC(=O)c2cc(-c3ccc(C)c(C)c3)on2)c1 the results were Sa growth 42C 0.8*.
For Clc1ccc(C(Cn2ccnc2)OCc2csc3c(Cl)cccc23)c(Cl)c1 (stereo unspecified) the results were Sa growth 42C 0.9*.
`N#Cc1ccc2c(c1)nc1c3ccc4c5c(ccc(c(=O)n21)c53)C(=O)NC4=O` gave Sa growth 42C 0.9* and S aureus helic 5.0.
Screening Cc1[nH]n2c(=O)cc(-c3ccc(Cl)cc3)nc2c1-c1ccccc1 returned Sa growth 42C -0.5*.
`O=c1[nH]nc(SCc2ccc(Cl)cc2Cl)c(=O)[nH]1` gave Sa growth 42C 89.8 and S aureus helic -10.0.
Screening CC1CC(C)CN(c2nc3c(c(=O)[nH]c(=O)n3C)n2Cc2ccccc2F)C1 (stereo unspecified) returned Sa growth 42C 91.1 and S aureus helic 8.0.
`O=S(=O)(NCc1ccco1)c1cccc(-n2cnnn2)c1` gave Sa growth 42C 92.3 and S aureus helic -9.0.
O=C(OCc1cc(=O)n2c(n1)sc1ccccc12)C1=NN(c2ccccc2)C(=O)CC1 was read as Sa growth 42C 87.2 and S aureus helic 7.0.
`CN1CCN(Cc2cn[nH]c2-c2ccc(F)cc2)CC1` gave Sa growth 42C 86.0 and S aureus helic 19.0.
For COC(=O)c1cc2c(-c3cccs3)nn(-c3ccccc3)c2n1Cc1cccc(C)c1 the results were Sa growth 42C 92.1 and S aureus helic 8.0.
O=c1ccsn1Cc1ccccc1 was read as Sa growth 42C -0.8* and S aureus helic 26.0.
Screening FC(F)Oc1ccc(N=C=S)cc1 returned Sa growth 42C 92.2 and S aureus helic -3.0.
For CCCCC(=O)N1CCN(c2ccc(C(=O)CC)cc2F)CC1 the results were Sa growth 42C 91.9 and S aureus helic -30.0.
CC(NC(=O)c1cccs1)C(=O)N1CCCCC1 (stereo unspecified) was read as Sa growth 42C 95.5 and S aureus helic 7.0.
Screening CCOc1ccc(NC(=O)C2NC(=O)CC2c2ccccc2)cc1 (stereo unspecified) returned Sa growth 42C 88.8 and S aureus helic 10.0.
COc1cc(/C=N/OCC(=O)NCC2CCCO2)ccc1OC(F)F (stereo unspecified) was read as Sa growth 42C 88.2 and S aureus helic 9.0.

Source: PubChem
